Assay outcomes from PubChem BioAssay.
This is a sample that favours compounds with a hit; in the whole collection about 3.6% have one here.
IMPase Li inh = qHTS Assay for Identifying the Cell-Membrane Permeable IMPase Inhibitors: Potentiation with Lithium; Potency, µM (doses to about 59.4 µM), usual class: inhibitors; actives 0.35% (n = 210,000); CHO-M1 cells, IP1 TR-FRET (IP-One), carbachol + lithium; AID 1457, 2008;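 note: IP1 builds up when IMPase is blocked and the TR-FRET signal falls; nearly all actives have a fitted effect of over 50% in size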
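IP1 accumulation measured by competitive TR-FRET in lysed CHO-M1 cells after 30 min compound exposure at 37C, with a small lithium addition to potentiate weak responses. Hill-equation AC50 from ratio and donor-channel data.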
Epigenetic reg = Quantitative High-Throughput Screen for Regulators of Epigenetic Control | murine LDR cells, GFP reporter derepression, 30 h | Potency, µM (doses to about 53.9 µM), hits mostly activators | actives 0.2% (n = 280,000) | AID 1865, 2009; note: nearly all actives have a fitted effect of over 60% in size
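Derepression of a silenced CMV-GFP reporter in murine LDR cells is scored by enumerating GFP-positive cells with a laser-scanning microplate cytometer after 30 hours of treatment at 37 C.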
NPSR antag = qHTS Assay for Antagonists of the Neuropeptide S Receptor: cAMP Signal Transduction; Q6W5P4; CHO-NPSR cells, cAMP TR-FRET, antagonist mode; Potency, µM (highest dose often 38.3 µM), hits mostly inhibitors; actives 1% (n = 220,000); AID 1461, 2008; note: nearly all actives have a fitted effect of over 50% in size
Target sequence (Q6W5P4 whole entry, looked up): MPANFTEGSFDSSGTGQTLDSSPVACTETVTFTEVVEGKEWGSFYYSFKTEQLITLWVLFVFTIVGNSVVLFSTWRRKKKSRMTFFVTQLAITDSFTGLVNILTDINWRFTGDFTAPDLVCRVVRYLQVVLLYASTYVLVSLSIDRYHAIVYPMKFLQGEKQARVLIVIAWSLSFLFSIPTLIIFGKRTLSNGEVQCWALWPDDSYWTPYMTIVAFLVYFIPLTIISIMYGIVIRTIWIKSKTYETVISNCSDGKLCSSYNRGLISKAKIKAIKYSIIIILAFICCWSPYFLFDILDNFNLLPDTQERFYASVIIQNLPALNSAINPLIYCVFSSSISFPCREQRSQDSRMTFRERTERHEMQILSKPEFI
JMJD2E inh = qHTS Assay for Inhibitors of Human Jumonji Domain Containing 2E (JMJD2E); actives 1.6% (n = 230,000); Potency, µM (top dose mostly 57.1 µM), hits mostly inhibitors; JMJD2E catalytic domain, FDH-coupled NADH fluorescence (FDH is formaldehyde dehydrogenase); Lysine-specific demethylase 4E (Homo sapiens), B2RXH2; AID 2147, 2009; active = well fitted inhibition curve with a large enough effect, not every such curve was filed as active; inconclusive = small, poorly fitted or top-dose-only effect, or another doubt; inactive = no such curve, though single readings can be large or run the other way; note: nearly all actives have a fitted effect of over 50% in size
Sfp inh = qHTS Assay for Inhibitors of Bacillus subtilis Sfp phosphopantetheinyl transferase (PPTase); Potency, µM, most hits filed as inhibitors; 4'-phosphopantetheinyl transferase ffp (Bacillus subtilis), Q9F4F7; AID 1490, 2009; actives 3.5% (n = 310,000); Biochemical Sfp PPTase activity, qHTS;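 note: the enzyme is Sfp with the accession as filed and its product quenches rhodamine fluorescence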
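Fluorescence-quenching assay: 15 nM Sfp-PPTase preincubated 15 min at room temperature with compound, then 5 uM rhodamine-CoA and 12.5 uM BHQ-2-labelled YbbR peptide added. Fluorescence (ex 525/em 598 nm) read at start and after 30 min; difference gives rate.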
GCN5L2 inh = qHTS Assay for Inhibitors of GCN5L2. Histone acetyltransferase KAT2A (Homo sapiens), Q92830. GCN5L2 HAT assay, ThioGlo1 CoA-SH fluorescence. Potency, µM (titrated, usually from 58.9 µM), usual class: inhibitors. actives 0.21% (n = 390,000)
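Free CoA generated was detected with ThioGlo1 (50uM) fluorescence at Ex340nm/Em540nm, read immediately and after 20 min at room temperature. Enzyme, 20 nM in HEPES pH 7.5 buffer, saw compounds 15 min before adding 75uM H3(1-25) peptide and 70uM acetyl-CoA.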
A number is an active result; . = inactive; ? = inconclusive; / = not tested or not shown; ! = not confirmed by another sample; [ ] = another dose, or the depositor's remark. Unless noted, calls come from the whole dose curve; as a rule, active = well fitted curve in the direction sought with a large enough effect; inconclusive = small, poorly fitted or top-dose-only effect, or another doubt; inactive = no such curve, though single readings can be large; an effect the other way counts as inactive or inconclusive.

SMILES	IMPase Li inh	Epigenetic reg	NPSR antag	JMJD2E inh	Sfp inh	GCN5L2 inh
Cc1ccc(NC(=O)Cn2c(C)cc(C)c(C#N)c2=O)c(Cl)c1	.	.	.	?	.	.
N#Cc1c(C(F)(F)F)cc(-c2cccs2)nc1SCc1ccc(Cl)nc1	.	.	.	?	22µM	.
C[c-]1[c-](C)[c-](C)[c-](C)[c-]1C.[Fe].c1cc2nccc(N3CCCC3)[c-]2c1 (stereo unspecified)	/	.	.	10µM!	89.1µM!	.
O=C(NNc1ccc(O)cc1)c1ccc(Br)cc1	.	.	.	?	12.6µM	.
COc1ccc(C2NC(=O)c3ccccc3N2)cc1OC (stereo unspecified)	.	.	.	?	.	.
O=C(Cc1ccccc1)N/N=C/c1cccc([N+](=O)[O-])c1	.	.	.	.	.	.
CCC(C)(C)C1CCc2c(sc(N)c2C(N)=O)C1 (stereo unspecified)	.	.	.	.	.	.
Cc1ccc(S(=O)(=O)N(CC(=O)NCCSCc2ccco2)c2ccc(F)cc2)cc1	/	.	?	.	56µM	.
CC(C)(C)OC(=O)N1CCC(c2c(C(=O)N3CCN(c4ncccn4)CC3)cnn2-c2ccc(F)cc2)CC1	/	.	/	/	/	.
N=C1C=CC=C2C1=NC1(CCCCC1)N2O	.	.	?	?	8.91µM	.
CC(NC(=O)/C(=C\c1cccc([N+](=O)[O-])c1)NC(=O)c1ccco1)C(=O)O (stereo unspecified)	.	.	.	.	79µM	.
COc1ccc2c(C)cc(SCC(=O)Nc3cc(C(N)=O)cc(C(N)=O)c3)nc2c1	/	.	.	?	44.7µM	.
O=C(/C=C/c1ccc(Br)o1)NC(c1ccccc1)c1ccccc1	.	.	?	.	20µM	.
C=C1N[C@]2(C(=O)COC(C)=O)[C@@H](C[C@H]3[C@@H]4CCC5=CC(=O)C=C[C@]5(C)[C@H]4[C@@H](O)C[C@@]32C)O1	/	/	/	/	.	.
CCOc1ccc(S(=O)(=O)Nc2ccc(O)c(Sc3ncn[nH]3)c2)cc1	.	.	.	.	.	.
COc1ccc(CNC(=O)c2cc(-c3cccs3)on2)cc1	.	.	.	.	.	.
CCOc1ccc2oc(=O)cc(CN3CCN(c4cc(C)ccc4C)CC3)c2c1	/	.	/	/	/	.
Cc1ccc(C(=S)N2CCN(Cc3ccccc3)CC2)cc1	.	.	.	.	11µM	.
CN(C)c1ccc(-c2ccc3ncnc(NC4CC4)c3c2)cc1	.	/	/	/	.	.
O=C(N/N=C/C=C/c1ccco1)c1cnccn1	/	.	.	.	10µM	.
CCOC(=O)c1c(NC(=O)CSc2cn(CCNC(=O)c3c(F)cccc3F)c3ccccc23)sc2c1CCCC2	/	.	/	/	/	.
COCc1cc(=O)[nH]c(SCCS(=O)(=O)c2ccc(C)cc2)n1	/	.	.	.	.	.
COc1cccc(OCC(=O)NN=C2c3ccccc3-c3ccccc32)c1	.	.	.	.	79µM	.
CCOC(=O)Cc1c(C)[nH]c(=S)[nH]c1=O	.	.	.	.	79µM	.
CC1(C)CC(=O)C2=C(C1)Nc1ccccc1N=C2	.	.	.	?	40µM	.
SMILES	IMPase Li inh	Epigenetic reg	NPSR antag	JMJD2E inh	Sfp inh	GCN5L2 inh
CCOC(=O)c1c(N)sc2c1CCCC2	.	.	.	?	?	.
N#C/C(=C\c1cccc(O)c1)c1nc2ccccc2o1	/	.	?	?	79.4µM	.
COCCCN=C1NN=C(c2cc(C)n(-c3ccccc3)c2C)CS1	.	.	.	.	.	.
Cc1[nH][nH]c(=O)c1C(c1c(C)[nH][nH]c1=O)c1cn(C)c2ccccc12	.	.	.	.	45µM	.
Cc1ccc(S(=O)(=O)N2CCN(CC(=O)N/N=C\c3ccc(O)c(O)c3)CC2)cc1	/	.	.	16µM	?	.
Clc1cccc(N2CCN(c3nc4ccccc4n4nnnc34)CC2)c1	/	.	/	/	/	.
CCNc1ncc2ncc(=O)n(Cc3ccc(F)cc3)c2n1	.	/	/	/	.	.
C/C=C/C(=O)N1CC2(CC(c3cccc(NC(=O)CCCCC)c3)=NO2)C[C@H]1C(N)=O (stereo partly specified)	/	.	.	.	.	.
CCC(=O)Nc1cccc(C2=NOC3(C2)C[C@@H](C(N)=O)N(C(=O)C(c2ccccc2)c2ccccc2)C3)c1 (stereo partly specified)	/	.	.	.	.	.
COc1cc(C)cc(OC)c1/C=C\C(=O)O	.	/	/	/	/	/
Cc1noc(C)c1-c1cc(NCCN2CCOCC2)ncn1	.	/	/	/	.	.
CC[C@H](C)[C@H](NC(=O)CNC(=O)[C@H](C)NC(=O)[C@H](C)N)C(=O)NCC(=O)N[C@H](C(=O)N[C@@H](CC(C)C)C(=O)N[C@H](C(=O)N[C@H](C(=O)O)C(C)C)[C@@H](C)O)[C@@H](C)CC	/	/	/	/	.	.
COc1cc(/C=C2/C(=O)c3cccc([N+](=O)[O-])c3C2=O)c(Br)cc1O	.	.	10µM	.	20µM	?
